HT1080-NT tox – kills 2HG-producing HT-1080-NT fibrosarcoma cells. HT-1080-NT fibrosarcoma viability, CellTiter-Glo ATP luminescence, 48 h. Potency, µM (doses to about 46.1 µM), for the others: top-dose activity, negative = less viability, usual class: cytotoxic. actives 1.6% (n = 360,000);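 further: NT is the 2HG producing partner of a matched IDH1 knockdown line; potency means the concentration at half of the fitted maximal effect; 0% = DMSO-treated cells and -100% = media-only wells without cells; nearly all actives have a fitted effect of over 55% in size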
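Viability of the 2HG-overproducing fibrosarcoma line after 48 hours of compound exposure at 37 degrees C was determined by luminescence with CellTiter-Glo, and concentration-effect curves were then fitted and categorized.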
HT1080 IDH1KD tx – HT-1080 IDH1 knockdown cell toxicity (counter line); HT-1080 IDH1 knockdown viability, ATP luminescence, 48 h; Potency, µM (series often up to 46.1 µM), without a hit: top-dose activity, negative = toxicity, most hits filed as cytotoxic; actives 2% (n = 360,000);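 further: potency means the concentration at half of the fitted maximal effect; 0% = DMSO wells and -100% = cell-free medium wells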
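Assay cells: HT-1080 with IDH1 knockdown, 750 per well, RPMI/5% FBS. Exposure: 48 h at 37 °C following 2 h pre-incubation. Read: CellTiter-Glo luminescence; fitted concentration-response, curve class assigned.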
TDP1 cell noCPT – qHTS for Inhibitors of human tyrosyl-DNA phosphodiesterase 1 (TDP1): qHTS in cells in absence of CPT | DT40 Tdp1-/- hTDP1 cells, no CPT, ATP luminescence, 48 h | Potency, µM (doses to about 46.2 µM), for inactives: at the top dose activity change, negative = growth inhibition, most hits filed as inhibitors | actives 15% (n = 420,000) | AID 686978, 2013; further: potency means the concentration at half of the fitted maximal effect; nearly all actives have a fitted effect of over 55% in size
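Seeded 400 DT40-hTDP1 cells/well (vehicle DMSO, no 20 nM CPT); pinned compounds; ≥48 hr at 37 °C; CellTiter-Glo luminescence as viability measure.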
12-LOX inh – blocks human arachidonate 12S-lipoxygenase; AID 1671190; Potency, µM (highest dose often 108 µM), for inactives: at the highest dose activity change, negative = inhibition, actives largely listed as inhibitors; purified 12hLO, xylenol orange hydroperoxide absorbance; actives 1.1% (n = 580,000); P18054; further: potency means the concentration at half of the fitted maximal effect
Target sequence (P18054 whole entry, looked up): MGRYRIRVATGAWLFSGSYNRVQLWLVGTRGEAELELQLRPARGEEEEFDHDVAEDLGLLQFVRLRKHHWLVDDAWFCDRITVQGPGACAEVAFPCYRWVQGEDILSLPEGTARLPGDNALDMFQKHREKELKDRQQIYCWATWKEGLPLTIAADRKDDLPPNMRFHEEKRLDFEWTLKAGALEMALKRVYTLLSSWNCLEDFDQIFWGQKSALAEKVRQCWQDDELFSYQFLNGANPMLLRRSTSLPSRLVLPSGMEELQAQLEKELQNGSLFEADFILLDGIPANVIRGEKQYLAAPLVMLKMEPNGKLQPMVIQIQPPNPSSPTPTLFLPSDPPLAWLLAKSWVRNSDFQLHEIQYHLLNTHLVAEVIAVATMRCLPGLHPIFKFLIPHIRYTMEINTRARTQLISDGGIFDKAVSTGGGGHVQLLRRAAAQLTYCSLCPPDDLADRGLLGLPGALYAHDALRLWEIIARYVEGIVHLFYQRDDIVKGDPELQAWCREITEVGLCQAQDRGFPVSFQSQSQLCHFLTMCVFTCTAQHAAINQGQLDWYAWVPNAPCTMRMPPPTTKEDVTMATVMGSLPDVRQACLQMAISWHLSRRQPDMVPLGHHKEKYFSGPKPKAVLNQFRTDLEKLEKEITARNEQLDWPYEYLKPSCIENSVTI
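Purified human 12hLO (150 nM final) in 25 mM Hepes, 0.01% Triton X-100, pH 7.0 was preincubated 15 min at room temperature with compound. Then 40 uM arachidonic acid was added, 30 min. Hydroperoxide was read by Fe-XO absorbance ratio 573/405 nm.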
DT40 TDP1 CPT – growth inhibition of DT40 Tdp1-/-;hTDP1 cells with camptothecin (screen for TDP1 inhibitors); actives 12% (n = 420,000); chicken DT40 Tdp1-/-;hTDP1 cells + 20 nM CPT, ATP luminescence, 48 h; AID 686979; Potency, µM (highest dose often 46.2 µM), for inactives: at the highest dose activity change, negative = growth inhibition, most hits filed as inhibitors; further: potency means the concentration at half of the fitted maximal effect; nearly all actives have a fitted effect of over 55% in size
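Chicken DT40 Tdp1-/- cells stably complemented with human TDP1 were seeded at 400 cells/well in medium containing 20 nM camptothecin, exposed to pin-transferred compounds, and grown at 37 °C for at least 48 hr. Viability was read as ATP luminescence.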
IL-1B inflam inh – inhibitors of inflammasome signaling (IL-1 beta secretion); THP-1 LPS/ATP IL-1B secretion, AlphaLISA, 16 h; hits give low values; activity change, % at 57.5 µM; actives 4.7% (n = 360,000); AID 743279; in the data active means activity change below about -50%; inconclusive means mostly about -30% to -49%
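THP-1 cells pretreated 1 hr with compounds (up to 57.5 uM final), then stimulated with LPS (250 ng/mL final) plus ATP (1.25 mM final); secreted IL-1B measured by AlphaLISA after 16 hr, decreased signal indicating inhibition.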
Numbers without * were called inactive. This excerpt belongs to a sample that is enriched for hits. Unless noted, the call rests on the fitted dose curve; in most records, active means well fitted curve in the direction sought with a large enough effect; inconclusive means small, poorly fitted or top-dose-only effect, or another doubt; inactive means no such curve, though single readings can be large; an effect the other way counts as inactive or inconclusive. Unless noted, on the % scale 0 is the no-effect control and ±100 the full control effect.

`COc1ccc(C2(C(=O)N3CC(CO)C4(CCNCC4)C3)CCCCC2)cc1` (stereo unspecified) gave 12-LOX inh 32µM*.
Cn1c(=O)c2cc(NC(=O)CCc3cccnc3)ccc2n1Cc1ccc(F)cc1 was read as HT1080-NT tox -4%, HT1080 IDH1KD tx -5%, TDP1 cell noCPT inconclusive, 12-LOX inh 2%, DT40 TDP1 CPT 16µM* and IL-1B inflam inh -3.
Screening COc1ccccc1N1C(=O)c2cccc3c(N(C)CCO)ccc(c23)C1=O returned HT1080-NT tox -8%, HT1080 IDH1KD tx -6%, TDP1 cell noCPT inconclusive, 12-LOX inh 28%, DT40 TDP1 CPT 8.2µM* and IL-1B inflam inh 11.
`C=C(C)CN1CCN(Cc2ccc(C#N)cc2)CC1` gave 12-LOX inh 2%.
For Cc1cccc(-c2nc(CCNC(=O)Cc3ccccc3)cs2)c1 the results were TDP1 cell noCPT 21µM*, 12-LOX inh -22% and DT40 TDP1 CPT inconclusive.
`O=C(NC1CCCCC1)[C@@H]1C[C@@H](O)CN1C1CCN(C(=O)c2ccco2)CC1` gave 12-LOX inh 44%.
COC(=O)[C@H](CC1CCCCC1)NC(=O)[C@H]1CN(C(=O)c2cccc(F)c2)CCN1C(C)=O was read as 12-LOX inh -18%.
Screening CCN(CC)C(=O)c1ccc(C(=O)c2c(C)cc(C)cc2C)cc1 returned HT1080-NT tox -7%, HT1080 IDH1KD tx -12%, TDP1 cell noCPT 21µM*, 12-LOX inh 1%, DT40 TDP1 CPT 18µM* and IL-1B inflam inh -9.
For COC(=O)C1=C(C)N(Cc2ccccc2)C(=O)N[C@H]1c1cccc(C(F)(F)F)c1 the results were HT1080-NT tox -15%, HT1080 IDH1KD tx -14%, TDP1 cell noCPT inconclusive, 12-LOX inh 0%, DT40 TDP1 CPT inconclusive and IL-1B inflam inh -20.
For CCOc1ccc(/C=C/C(=O)c2ccc(Cl)cc2)cc1 the results were 12-LOX inh 2%.
For Cc1cc(/N=C/C=C2/N(C)c3ccccc3C2(C)C)n(CCC#N)n1 the results were HT1080-NT tox -26%, HT1080 IDH1KD tx inconclusive, TDP1 cell noCPT 6.5µM*, 12-LOX inh -57%, DT40 TDP1 CPT 8.2µM* and IL-1B inflam inh inconclusive.
CCCCCCSc1ccc(-c2nc3cnccn3c2NC2CCCCC2)cc1 was read as HT1080-NT tox 1%, HT1080 IDH1KD tx 4%, TDP1 cell noCPT inconclusive, 12-LOX inh inconclusive, DT40 TDP1 CPT inconclusive and IL-1B inflam inh 14.
For Oc1[nH]c2ccccc2c1N=Nc1ncnc2c1oc1ccccc12 the results were 12-LOX inh 3%.
`CCOc1ccc2oc(=O)cc(CN3CCN(c4ccccc4)CC3)c2c1` gave TDP1 cell noCPT inconclusive, 12-LOX inh -29% and DT40 TDP1 CPT inconclusive.
Screening CCn1c(SCC(=O)NC(C)c2ccc3c(c2)CCCC3)nnc1C1CC1 (stereo unspecified) returned 12-LOX inh 11%.
CCN(c1ccccc1)S(=O)(=O)c1cc(C(=O)Nc2cccc(Cl)c2)ccc1F was read as HT1080-NT tox inconclusive, HT1080 IDH1KD tx inconclusive, TDP1 cell noCPT inconclusive, 12-LOX inh 13%, DT40 TDP1 CPT inconclusive and IL-1B inflam inh -10.
COc1ccc(/C=C2\N=C(C)OC2=O)cc1OC was read as HT1080-NT tox 7%, HT1080 IDH1KD tx 1%, TDP1 cell noCPT -22%, 12-LOX inh -4%, DT40 TDP1 CPT 10µM* and IL-1B inflam inh -9.
Cc1ccccc1OCCOC(=O)CCC(=O)c1ccc(F)cc1 was read as 12-LOX inh -5%.
For Cc1cccc(-n2c3nc(=O)n(C)c(=O)c-3cc3c(Cl)cccc32)c1C the results were TDP1 cell noCPT -2%, 12-LOX inh inconclusive and DT40 TDP1 CPT 6%.
`COc1ccc(N(C(=O)c2snc(C(N)=O)c2N)C(C(=O)NC2CCCCC2)c2ccc(C)o2)c(OC)c1` (stereo unspecified) gave HT1080-NT tox -27%, HT1080 IDH1KD tx -10%, TDP1 cell noCPT 21µM*, 12-LOX inh -5%, DT40 TDP1 CPT 12µM* and IL-1B inflam inh -4.
Screening N#CC(=C1C=CC(=NO)C(Cl)=C1)c1ccccc1 returned HT1080-NT tox 7.3µM*, HT1080 IDH1KD tx 5.8µM*, TDP1 cell noCPT 1.3µM*, 12-LOX inh inconclusive, DT40 TDP1 CPT 0.65µM* and IL-1B inflam inh -98*.
Screening O=C1Nc2ccccc2/C1=C/c1ccccc1F returned HT1080-NT tox inconclusive, HT1080 IDH1KD tx -28%, TDP1 cell noCPT 23µM*, 12-LOX inh 3%, DT40 TDP1 CPT inconclusive and IL-1B inflam inh -30.
`ClCCn1c(CCl)nc2ccc(Cl)cc21` gave HT1080-NT tox -13%, HT1080 IDH1KD tx -1%, TDP1 cell noCPT 16µM*, 12-LOX inh 10µM*, DT40 TDP1 CPT inconclusive and IL-1B inflam inh 20.
For COc1ccccc1Nc1c2c(nc3ccc(NC(=O)c4ccccc4F)cc13)CCCC2 the results were TDP1 cell noCPT 16µM*, 12-LOX inh -4% and DT40 TDP1 CPT 5.2µM*.
Screening Cn1c(SCC(=O)Nc2ccc(C(=O)O)cc2)nnc1-c1ccc(Cl)cc1Cl returned 12-LOX inh -26%.
CN(C)/C=N/C(=S)Nc1ccc(Cl)cc1Cl was read as HT1080-NT tox 2%, HT1080 IDH1KD tx 3%, TDP1 cell noCPT inconclusive, 12-LOX inh inconclusive, DT40 TDP1 CPT 6% and IL-1B inflam inh -77*.
Screening COc1ccc(N(C(=O)CSCC(=O)Nc2cc(C)on2)C(C(=O)NC2CCCCC2)c2ccc(O)c(O)c2)cc1 (stereo unspecified) returned HT1080-NT tox 3%, HT1080 IDH1KD tx 6%, TDP1 cell noCPT inconclusive, 12-LOX inh inconclusive, DT40 TDP1 CPT -24% and IL-1B inflam inh 1.
`Cn1nc(-c2ccc(Cl)cc2)c2cc(C(=O)N3CCN(c4ccccc4)CC3)sc21` gave HT1080-NT tox -4%, HT1080 IDH1KD tx -1%, TDP1 cell noCPT inconclusive, 12-LOX inh inconclusive, DT40 TDP1 CPT inconclusive and IL-1B inflam inh -9.

Screening data from PubChem BioAssay.
